Among the data in the supplement of paper PMC10849652 are log2 fold change values, retold here.

The full data set covers some 7,900 targets. This sample favours those with a hit. About 0.6% of all pairs of compound and target were hits. Values without a mark were called inactive.

Sequence of UniProt Q13137 (Q13137 whole entry, looked up): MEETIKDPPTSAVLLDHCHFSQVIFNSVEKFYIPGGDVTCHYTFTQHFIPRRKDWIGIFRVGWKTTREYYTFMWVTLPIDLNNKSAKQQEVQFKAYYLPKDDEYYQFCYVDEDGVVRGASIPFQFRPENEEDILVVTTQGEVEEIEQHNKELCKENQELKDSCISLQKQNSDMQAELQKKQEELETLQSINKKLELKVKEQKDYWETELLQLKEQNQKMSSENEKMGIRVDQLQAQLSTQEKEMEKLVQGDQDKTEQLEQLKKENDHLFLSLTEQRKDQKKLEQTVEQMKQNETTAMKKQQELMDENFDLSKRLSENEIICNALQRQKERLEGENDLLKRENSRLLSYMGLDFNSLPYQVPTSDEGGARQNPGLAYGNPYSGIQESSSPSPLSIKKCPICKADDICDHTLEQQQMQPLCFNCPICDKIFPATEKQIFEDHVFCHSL
Sequence of UniProt P08174 (P08174 whole entry, looked up): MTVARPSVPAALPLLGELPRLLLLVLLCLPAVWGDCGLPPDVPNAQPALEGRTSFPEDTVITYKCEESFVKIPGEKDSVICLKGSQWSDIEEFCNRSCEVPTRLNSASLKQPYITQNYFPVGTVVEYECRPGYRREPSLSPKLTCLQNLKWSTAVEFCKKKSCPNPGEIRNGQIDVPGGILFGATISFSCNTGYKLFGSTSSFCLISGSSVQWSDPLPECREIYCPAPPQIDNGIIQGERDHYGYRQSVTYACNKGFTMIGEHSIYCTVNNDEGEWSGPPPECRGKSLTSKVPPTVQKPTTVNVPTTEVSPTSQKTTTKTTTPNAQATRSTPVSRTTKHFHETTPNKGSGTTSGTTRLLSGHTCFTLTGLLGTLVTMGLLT
Sequence of UniProt P41240 (P41240 whole entry, looked up): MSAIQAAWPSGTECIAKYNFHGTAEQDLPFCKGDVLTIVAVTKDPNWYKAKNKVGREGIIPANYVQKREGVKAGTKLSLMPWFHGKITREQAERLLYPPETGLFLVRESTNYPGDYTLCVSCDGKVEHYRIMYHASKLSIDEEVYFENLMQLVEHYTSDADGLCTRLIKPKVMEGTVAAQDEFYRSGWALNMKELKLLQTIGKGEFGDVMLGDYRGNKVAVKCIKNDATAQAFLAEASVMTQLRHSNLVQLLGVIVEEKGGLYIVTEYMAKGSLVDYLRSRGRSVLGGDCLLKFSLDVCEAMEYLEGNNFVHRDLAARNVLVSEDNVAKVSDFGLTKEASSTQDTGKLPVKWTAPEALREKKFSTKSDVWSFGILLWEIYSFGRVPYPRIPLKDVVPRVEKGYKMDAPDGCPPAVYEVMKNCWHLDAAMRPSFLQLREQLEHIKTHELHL
Sequence of UniProt O00748 (O00748 whole entry, looked up): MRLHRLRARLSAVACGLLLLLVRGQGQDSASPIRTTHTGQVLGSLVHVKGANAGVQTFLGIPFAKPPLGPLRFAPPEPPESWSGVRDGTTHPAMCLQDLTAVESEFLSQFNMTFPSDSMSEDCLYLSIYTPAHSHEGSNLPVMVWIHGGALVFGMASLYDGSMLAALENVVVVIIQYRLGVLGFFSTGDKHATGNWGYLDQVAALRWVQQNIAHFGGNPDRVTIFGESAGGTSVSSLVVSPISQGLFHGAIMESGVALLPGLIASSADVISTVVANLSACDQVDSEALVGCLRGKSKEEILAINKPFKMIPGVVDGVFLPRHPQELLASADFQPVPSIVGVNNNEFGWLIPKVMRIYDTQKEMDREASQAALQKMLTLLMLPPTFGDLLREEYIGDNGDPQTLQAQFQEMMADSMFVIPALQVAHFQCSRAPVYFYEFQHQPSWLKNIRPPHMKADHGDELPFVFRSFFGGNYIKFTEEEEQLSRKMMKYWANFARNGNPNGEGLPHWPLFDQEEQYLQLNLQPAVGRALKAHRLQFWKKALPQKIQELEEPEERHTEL
Sequence of UniProt P50416 (P50416 whole entry, looked up): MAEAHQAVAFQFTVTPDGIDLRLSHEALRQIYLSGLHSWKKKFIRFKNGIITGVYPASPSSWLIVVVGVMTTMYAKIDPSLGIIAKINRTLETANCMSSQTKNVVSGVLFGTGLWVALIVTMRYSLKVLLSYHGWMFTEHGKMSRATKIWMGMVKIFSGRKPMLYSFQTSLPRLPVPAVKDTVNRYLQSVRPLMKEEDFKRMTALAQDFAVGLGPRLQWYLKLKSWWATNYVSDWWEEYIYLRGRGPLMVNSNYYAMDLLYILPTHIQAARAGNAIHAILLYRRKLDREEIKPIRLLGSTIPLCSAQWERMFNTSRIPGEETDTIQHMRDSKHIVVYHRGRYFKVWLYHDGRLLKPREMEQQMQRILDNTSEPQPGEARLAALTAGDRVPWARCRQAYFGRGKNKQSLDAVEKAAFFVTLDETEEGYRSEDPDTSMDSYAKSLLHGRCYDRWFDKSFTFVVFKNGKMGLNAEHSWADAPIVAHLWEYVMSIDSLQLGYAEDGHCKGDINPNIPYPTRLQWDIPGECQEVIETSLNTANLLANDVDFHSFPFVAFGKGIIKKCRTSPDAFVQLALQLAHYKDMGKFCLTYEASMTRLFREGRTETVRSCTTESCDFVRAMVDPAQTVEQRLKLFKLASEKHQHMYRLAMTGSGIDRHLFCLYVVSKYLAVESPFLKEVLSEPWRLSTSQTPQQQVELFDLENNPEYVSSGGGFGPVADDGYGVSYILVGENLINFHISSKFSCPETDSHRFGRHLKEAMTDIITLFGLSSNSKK
Sequence of UniProt P19784 (P19784 whole entry, looked up): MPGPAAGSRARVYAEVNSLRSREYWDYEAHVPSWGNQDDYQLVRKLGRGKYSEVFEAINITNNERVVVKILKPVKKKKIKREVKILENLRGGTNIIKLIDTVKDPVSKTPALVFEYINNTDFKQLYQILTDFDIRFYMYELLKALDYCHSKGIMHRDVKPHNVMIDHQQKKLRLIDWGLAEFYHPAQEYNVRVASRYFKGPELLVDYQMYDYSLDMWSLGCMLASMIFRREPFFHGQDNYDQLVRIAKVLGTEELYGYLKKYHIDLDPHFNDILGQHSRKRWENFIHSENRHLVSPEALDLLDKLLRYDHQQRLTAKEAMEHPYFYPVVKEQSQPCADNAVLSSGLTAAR
Sequence of UniProt Q5VT25 (Q5VT25 whole entry, looked up): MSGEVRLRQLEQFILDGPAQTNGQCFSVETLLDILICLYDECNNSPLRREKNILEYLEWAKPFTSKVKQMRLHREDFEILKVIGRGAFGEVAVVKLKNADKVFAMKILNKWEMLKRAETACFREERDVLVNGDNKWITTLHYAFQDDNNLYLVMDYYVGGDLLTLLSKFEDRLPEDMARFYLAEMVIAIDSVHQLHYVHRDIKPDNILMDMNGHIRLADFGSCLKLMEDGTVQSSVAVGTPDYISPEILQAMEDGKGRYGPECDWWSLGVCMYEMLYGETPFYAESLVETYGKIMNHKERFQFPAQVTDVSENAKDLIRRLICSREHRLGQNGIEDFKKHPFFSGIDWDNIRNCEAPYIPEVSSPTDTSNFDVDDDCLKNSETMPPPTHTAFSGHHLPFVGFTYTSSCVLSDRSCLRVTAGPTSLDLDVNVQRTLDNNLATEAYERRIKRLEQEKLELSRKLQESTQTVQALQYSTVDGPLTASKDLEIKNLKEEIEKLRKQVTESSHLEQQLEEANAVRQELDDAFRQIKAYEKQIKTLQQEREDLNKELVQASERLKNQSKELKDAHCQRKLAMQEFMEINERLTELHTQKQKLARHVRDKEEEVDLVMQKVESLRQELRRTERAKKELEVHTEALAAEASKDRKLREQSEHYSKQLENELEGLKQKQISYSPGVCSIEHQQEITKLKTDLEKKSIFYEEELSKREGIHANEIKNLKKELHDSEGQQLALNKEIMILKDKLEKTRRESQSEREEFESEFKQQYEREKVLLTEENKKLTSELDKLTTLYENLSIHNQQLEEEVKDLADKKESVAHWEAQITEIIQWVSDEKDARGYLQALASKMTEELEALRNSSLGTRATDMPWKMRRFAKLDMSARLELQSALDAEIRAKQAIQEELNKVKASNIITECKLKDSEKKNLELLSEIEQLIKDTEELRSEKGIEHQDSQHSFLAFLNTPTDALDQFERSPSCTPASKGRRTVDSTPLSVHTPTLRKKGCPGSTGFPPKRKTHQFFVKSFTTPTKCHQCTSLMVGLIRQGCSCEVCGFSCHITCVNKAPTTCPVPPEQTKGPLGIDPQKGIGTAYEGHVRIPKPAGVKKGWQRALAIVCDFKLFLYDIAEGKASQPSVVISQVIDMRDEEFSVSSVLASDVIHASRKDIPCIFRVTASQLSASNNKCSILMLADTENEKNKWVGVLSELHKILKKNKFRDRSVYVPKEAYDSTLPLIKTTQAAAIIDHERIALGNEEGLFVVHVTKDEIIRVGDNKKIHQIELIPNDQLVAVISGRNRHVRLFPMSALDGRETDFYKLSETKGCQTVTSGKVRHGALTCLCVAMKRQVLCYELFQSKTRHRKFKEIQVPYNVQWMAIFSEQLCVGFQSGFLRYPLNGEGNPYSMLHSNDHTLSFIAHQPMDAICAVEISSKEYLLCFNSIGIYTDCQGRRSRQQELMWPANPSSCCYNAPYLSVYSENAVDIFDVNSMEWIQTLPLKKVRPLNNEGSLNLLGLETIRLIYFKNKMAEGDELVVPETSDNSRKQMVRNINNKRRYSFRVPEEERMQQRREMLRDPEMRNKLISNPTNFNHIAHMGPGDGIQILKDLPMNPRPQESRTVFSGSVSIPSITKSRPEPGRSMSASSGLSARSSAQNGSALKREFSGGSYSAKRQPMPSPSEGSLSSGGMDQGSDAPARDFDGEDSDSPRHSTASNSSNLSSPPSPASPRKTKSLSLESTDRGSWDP
Sequence of UniProt P45973 (P45973 whole entry, looked up): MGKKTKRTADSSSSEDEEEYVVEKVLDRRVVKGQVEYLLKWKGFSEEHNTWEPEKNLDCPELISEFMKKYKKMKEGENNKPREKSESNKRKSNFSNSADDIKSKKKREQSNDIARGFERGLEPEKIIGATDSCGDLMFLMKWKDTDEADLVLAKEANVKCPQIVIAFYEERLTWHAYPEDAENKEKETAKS
Sequence of UniProt Q8NHZ8 (Q8NHZ8 whole entry, looked up): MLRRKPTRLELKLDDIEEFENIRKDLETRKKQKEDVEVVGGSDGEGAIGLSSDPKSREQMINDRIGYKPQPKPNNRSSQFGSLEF

Compound in the assay: C[C@H](C1=CC=C(C=C1)C(=O)NC2=C3C=CNC3=NC=C2)N
The assay can be described thus: log2 fold change, soluble protein after heating vs DMSO (PISA); higher = thermal stabilisation; K562 cells, 10 uM, 30 min; active = over 0.2 and 3.5 SD of the protein, either way, in both replicates (recomputed). The essentials:
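K562 cells at 2×10^6 cells/mL were treated with 10 μM compound for 30 min. Aliquots were heated for 3 min across 48°C-58°C, pooled, and extracted in PBS with 0.5% NP-40 at 4°C; soluble protein was the supernatant after 21,000xg for 90 min. Soluble protein was quantified by TMTpro 16plex LC-MS/MS with channel sums equalised, and reported as log2 fold change in thermal stability against DMSO controls, with values from duplicates.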
As to CHP1 (UniProt Q99653), the log2 fold change was -0.027.
The value for CES2 isoform 4 (UniProt O00748) was -0.079.
The same measure for CPT2 (UniProt P23786): -0.01.
For CNN2 (UniProt Q99439), the log2 fold change was -0.005.
The value for CBX5 (UniProt P45973) was -0.058.
The value for CNOT4 isoform 6 (UniProt O95628) was -0.076; that for CD55 isoform 7 (UniProt P08174) was -0.14.
With CPT1A (UniProt P50416), the log2 fold change is 0.047.
Take CD81 (UniProt P60033): the log2 fold change was -0.232.
Regarding CRK (UniProt P46108), the log2 fold change was -0.064.
The same measure for CSK (UniProt P41240): -0.004.
The value for CELF2 isoform 3 (UniProt O95319) was -0.038; that for CDK5RAP3 isoform 4 (UniProt Q96JB5) was -0.038.
For CSNK2A2 (UniProt P19784), the log2 fold change was -0.234 (active).
With CCZ1 (UniProt P86791), the log2 fold change is 0.005.
As to CBR1 (UniProt P16152), the log2 fold change is -0.163.
For the target CHAMP1 (UniProt Q96JM3), the log2 fold change was -0.071.
The value for CHMP4C (UniProt Q96CF2) was -0.003; that for CBS (UniProt P35520) was -0.054.
The same measure for COX15 (UniProt Q7KZN9): 0.006; for CDAN1 (UniProt Q8IWY9): 0.066; for CDC26 (UniProt Q8NHZ8): 0.212.
Take COPS3 (UniProt Q9UNS2): the log2 fold change was -0.023.
The value for CALCOCO2 isoform 4 (UniProt Q13137) was 0.024.
Consider CASP10 isoform 4 (UniProt Q92851), for which the log2 fold change was -0.137.
The value for C9orf72 (UniProt Q96LT7) was -0.048; that for CSNK2A1 (UniProt P68400) was -0.17; that for CCNB1 (UniProt P14635) was -0.024.
CHCHD1 (UniProt Q96BP2): the log2 fold change was -0.067.
Take CERT isoform 3 (UniProt Q9Y5P4): the log2 fold change is -0.327 (active).
CCDC9 (UniProt Q9Y3X0): the log2 fold change was 0.105.
For the target CAMKK2 (UniProt Q96RR4), the log2 fold change is -0.182.
With COMT (UniProt P21964), the log2 fold change is -0.081.
The same measure for CCNK isoform 4 (UniProt O75909): -0.042; for CDC42BPA isoform 6 (UniProt Q5VT25): -0.596 (active); for C9orf64 (UniProt Q5T6V5): 0.
